From PubChem BioAssay
The list is not random: actives were taken first. Their share in the collection is about 2%.
PKA-R1A activ: activators of PKA-R1A holoenzyme, primary screen, biochemical, fluorescence polarization, Cy5-IP20, bovine R1A, mouse PKAc; activation, % at 11.4 µM; PKA-R1A dissociation; scaled: DMSO 0%, 113 µM cGMP 100%; hit rate 0.083% among 340,000; AID 504707, 2011; cAMP-dependent protein kinase type I-alpha regulatory subunit (Bos taurus) + …;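 active means percent activation above the mean of all tested compounds plus 3 SD, cut at about 19% in these data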;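 further: higher means more PKAc released from R1A so a rise in polarization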
MsrA act: bovine MsrA enzyme activators, primary screen, biochemical, absorbance, HTS | Methionine sulfoxide reductase A (Bos taurus) | purified bovine MsrA, absorbance read-out | activation, % at 10.6 µM | hit rate 0.3% among 360,000; in the data active means activation above about 7.5%;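 further: 0% = vehicle and 100% = reference activator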
Mot1-301 SUMO: yeast Mot1-301 growth rescue at high temperature, primary screen, SUMOylation pathway inhibitor project, S. cerevisiae, ATP luminescence, 38.5C. growth rescue, % at 18.8 µM. hit rate 1% among 320,000. S. cerevisiae Mot1-301 growth rescue; percent above DMSO median, 100 means doubled;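 active means every valid replicate shows activation above 250% relative to neutral control wells; inactive means the rest, any valid replicate at or below 250%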;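 further: OY570 slx delta 5 strain wells were the positive control but not used for scaling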
PKA-R2B activ: activators of PKA-R2B holoenzyme, primary screen, biochemical, fluorescence polarization, Cy5-IP20, human. cAMP-dependent protein kinase catalytic subunit beta (Homo sapiens) + cAMP-dependent …. PKA-R2B holoenzyme dissociation; R2B truncated from residue 108, S112A mutant; 0% DMSO only, 100% 113 µM cGMP. activation, % at 11.4 µM. hit rate 0.079% among 340,000. AID 504700, 2011;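 active means activation above a cutoff set at the mean over all compounds plus 3 SD, cut at about 18% in these data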;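 further: higher means more holoenzyme dissociation and a rise in polarization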
Target sequence (P31323 whole entry, looked up, other chains not shown, the tested form may be a part): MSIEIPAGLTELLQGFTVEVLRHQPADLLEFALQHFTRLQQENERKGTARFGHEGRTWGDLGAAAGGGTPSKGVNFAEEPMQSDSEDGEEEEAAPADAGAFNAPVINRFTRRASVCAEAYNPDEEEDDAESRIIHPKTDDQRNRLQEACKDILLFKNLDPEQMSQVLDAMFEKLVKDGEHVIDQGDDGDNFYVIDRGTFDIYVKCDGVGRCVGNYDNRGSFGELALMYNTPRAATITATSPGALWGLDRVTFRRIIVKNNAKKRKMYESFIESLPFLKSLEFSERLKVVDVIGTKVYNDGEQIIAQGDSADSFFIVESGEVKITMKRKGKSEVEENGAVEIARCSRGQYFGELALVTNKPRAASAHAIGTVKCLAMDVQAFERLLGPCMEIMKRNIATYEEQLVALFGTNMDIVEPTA
MsrA inh: bovine MsrA enzyme inhibitors, primary screen, biochemical, absorbance, HTS | hit rate 0.75% among 360,000 | purified bovine MsrA, absorbance read-out | AID 651718, 2012 | inhibition, % at 15.5 µM;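 further: 0% = vehicle wells with enzyme and 100% = reference inhibitor wells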
MsrA inh confirm: bovine MsrA inhibitors, retest, confirmation, biochemical, absorbance, HTS. inhibition, % at 15.5 µM. hit rate 41% among 2,300. shares compounds with MsrA inh. purified bovine MsrA, absorbance read-out;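 further: coupled to thioredoxin reductase with NADPH and selenocystamine and DMSO as substrate; 0% = vehicle only and 100% = full effect of reference inhibitor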
* hit, by the source's call; x = not tested or not shown. Unless noted, no stated cut-off is given here; in the data, active means inhibition above about 4.5%; inactive means the rest.

SMILES	PKA-R1A activ	MsrA act	Mot1-301 SUMO	PKA-R2B activ	MsrA inh	MsrA inh confirm
COc1ccc(/C=N/NC(=S)Nc2c(C)n(C)n(-c3ccccc3)c2=O)cc1OC	-4.4	1.1	-4.9	7.3	5.2*	4.2
O=C(Cc1c[nH]c2ccccc12)Nc1ccc(Nc2ccncc2)cc1	x	x	x	x	0.9	x
COc1cc(/C=N\NC(=O)c2c(C)nc3cc(C)ccn23)ccc1O	5.2	-10.7	110.5	-10.8	7.1*	6.4*
Nc1[nH]c(C(=O)c2ccccc2)c(-c2ccc(Cl)cc2)c1C(=O)c1c[nH]c2ccc(F)cc12	x	x	x	x	-0.5	x
Cc1ccc(C(=O)Nc2cc(C(C)C)c(O)c(C(C)C)c2)cc1	-16.1	-2.8	-8.9	-5.6	0.4	x
Cc1ccc2[nH]c3nc(N/N=C/c4cccc(O)c4)nnc3c2c1	5.5	-4.5	114.8	-5.0	0.3	x
CN1CCN(CC(=O)Nc2cc(N3CCOCC3)ccc2[N+](=O)[O-])CC1	0.5	-3.1	0.1	-11.7	4.8*	0.1
C[C@H](O)[C@@H]1C(=O)N2CCc3c([nH]c4c(-c5ccccc5)cccc34)[C@@H]2C[C@@H]1N(C)C(=O)c1ccccc1F	x	x	x	x	1.2	x
Cc1ccsc1-c1cc2nc(Nc3ccc(F)cc3)n(C)c(=O)c2s1	x	-5.5	x	x	3.2	x
COc1ccccc1NS(=O)(=O)c1cccc(C(=O)N/N=C/c2cn(-c3ccccc3)nc2-c2ccccc2)c1	-9.1	-5.7	-11.8	-5.6	6.1*	3.6
NS(=O)(=O)c1ccc(N/N=C/c2ccc(O)cc2O)c([N+](=O)[O-])c1	-3.9	-6.0	-1.5	6.1	6.2*	3.4
O=[N+]([O-])c1ccc2c(c1)CCCO[C@]21O[C@H](CCO)C[C@H](O)[C@H]1O	x	x	x	x	-0.7	x
Cc1nc(N)c(C#N)c(-c2cccnc2)c1C	-3.0	-1.5	-7.1	-2.3	0.7	x
O=c1[nH]ncc(N/N=C/c2ccccc2)c1Cl	-3.2	-16.1	x	4.1	7.2*	6.8*
NS(=O)(=O)c1ccc(N/N=C/c2ccccn2)c([N+](=O)[O-])c1	3.4	-13.1	9.8	-14.6	5.9*	4.3
OCCOCCn1c(-c2ccccc2)nc(=S)c2c1CCCC2	-7.6	-7.4	15.0	5.2	5.9*	3.7
O=C(O)c1ccccc1C(=O)Nc1ccc(Nc2ccc([N+](=O)[O-])cc2[N+](=O)[O-])cc1	0.6	-12.8	-10.3	-14.1	5.1*	3.0
CC(=O)OCC(COC(C)=O)(CN1C(=O)c2ccccc2C1=O)CN1C(=O)c2ccccc2C1=O	x	x	x	x	0.7	x
Cn1cc(/C=C(\NC(=O)c2ccccc2)C(=O)N2CCOCC2)c2ccccc21	-11.7	-4.8	-16.3	-5.6	5.7*	3.3
O=C(c1ccccc1)N1CCc2ccccc21	-4.5	-1.2	3.9	0.6	-0.3	x
O=[N+]([O-])c1ccc(Nc2ccccn2)c([N+](=O)[O-])c1	-1.8	-13.4	14.2	8.7	5.3*	3.6
Nc1nc2c(C(=O)N3CCCC3)nnn2c2ccccc12	x	x	x	x	1.5	x
COC(=O)[C@]12C[C@H](CC(=O)NCCCN3CCCC3=O)C(=O)N(Cc3ccccc3)C1=C[C@H](C(C)C)O[C@@H]2C1CC1	x	x	x	x	-0.6	x
COc1ccc(Br)cc1S(=O)(=O)n1ccnc1C	1.4	-5.8	4.4	-17.3	0.1	x
COc1cccc(N=c2oc3ccccc3cc2-c2nc3ccccc3[nH]2)c1	-3.5	-3.3	x	8.5	5.2*	1.5
Cc1c(COC(=O)NC(C)C)c(COC(=O)NC(C)C)c2n1CS(=O)(=O)C2	x	x	x	x	-0.4	x
CC(C)c1ccc(Oc2cccc3c2S(=O)(=O)N([C@H](C)c2ccccc2)C[C@@H](COCc2ccccc2)O3)cc1	x	x	x	x	0.3	x
Nc1ccc(C=Cc2ccc(N)cc2)cc1	x	-14.9	x	x	5.2*	4.1
